For eight molecules, outcome and Potency results are on record in PubChem BioAssay (NCATS).

For assay [1], the target named is Tumor susceptibility gene 101 protein (Homo sapiens) (UniProt Q99816). Nature of the assay: qHTS Validation Assay for Iinhibitors of HIV-1 Budding by Blocking the Interaction of PTAP/TSG101 (AID 485342; calls by dose curve). An outline of the steps: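 Fluorescence anisotropy measured PTAP-Tsg101 interaction. Final concentrations were 10 uM protein domain and 50 nM labeled peptide, equilibrated 20 min at room temperature.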
Chain of Tumor susceptibility gene 101 protein (Homo sapiens) (Q99816 whole entry, looked up, the tested form may be a part): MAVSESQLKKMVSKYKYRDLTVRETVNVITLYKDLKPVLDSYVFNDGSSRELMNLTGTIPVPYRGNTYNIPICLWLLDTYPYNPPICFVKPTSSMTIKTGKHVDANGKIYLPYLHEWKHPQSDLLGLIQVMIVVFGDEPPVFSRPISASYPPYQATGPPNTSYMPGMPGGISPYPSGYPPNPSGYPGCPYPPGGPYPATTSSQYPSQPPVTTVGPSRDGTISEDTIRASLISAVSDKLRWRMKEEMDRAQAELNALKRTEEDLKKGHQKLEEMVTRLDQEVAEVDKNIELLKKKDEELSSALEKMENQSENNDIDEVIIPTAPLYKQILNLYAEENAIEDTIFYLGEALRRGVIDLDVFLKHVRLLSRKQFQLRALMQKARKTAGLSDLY
(In general: In qHTS, concentration-response curves come from the screen itself.)

For assay [2], the target named is Beta-2 adrenergic receptor (Homo sapiens) (UniProt P07550). Nature of the assay: qHTS validation assay of beta-arrestin-biased ligands of beta2-adrenergic receptor (AID 485366). An outline of the steps:
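Agonism was measured as beta-arrestin recruitment to recombinant beta2-AR, releasing tTA to drive luciferase. Cells were exposed for 18 hr at 37 degrees C to a series up to 46 microM. %Activity from corrected luminescence gave concentration-response curves.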

The target of assay [3] is Ferritin light chain (Equus caballus) (UniProt P02791). Nature of the assay: qHTS Validation Assay for Identification of Novel General Anesthetics (AID 2323). An outline of the steps:
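Apoferritin from horse spleen (10 uM) was mixed with 1-aminoanthracene at 50% saturation in PBS, then compounds were added. After 10 min at room temperature, fluorescence was read (ex 380 nm, em 535 nm) and normalized to free-probe and complex controls.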

Assay [4] addresses ATP-dependent DNA helicase Q1 (Homo sapiens) (UniProt P46063). Nature of the assay: qHTS Validation Assay for Inhibitors of RecQ-Like Dna Helicase 1 (RECQ1) (AID 2353). An outline of the steps:
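RECQ1T1 50 nM; forked duplex (20 bp + 30-nt ss tails) 200 nM, ATP 2 mM final; pH 8.0, 2 mM MgCl2, 2.5 ug/ml poly(dI-dC); 15 min compound preincubation; discontinuous kinetic read over 2 h at RT.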

Assay [5] can be described thus: Cytometric Cell-Based qHTS for Inhibitors of the mTORC1 Signaling Pathway in MEF (Tsc2-/-, p53-/-) Cells (AID 2660).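 Further: Tsc2 and p53 null MEFs carrying empty vector with compound for 24 h; percent of cells above a phospho-rpS6 to PI ratio cutoff in each well.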 An outline of the steps:
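Immunofluorescence qHTS of rpS6 Ser235/236 phosphorylation: MEFs (Tsc2-/-, p53-/-) treated 24 h, 37 C, in DMEM + 10% FBS. Alexa-488 signal normalized to PI count, referenced to rapamycin (7.5 nM) and DMSO; PI cell number recorded for viability.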

Assay [6] is described as follows: High Content Imaging Cell-Based qHTS for Inhibitors of the mTORC1 Signaling Pathway in MEF (Tsc2-/-, p53-/-) Cells (AID 2666).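 Further: percent of cells scored positive for phospho-rpS6 Ser235/236 immunostaining by imaging.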 The note with it: at 38.3 µM (top of the series). An outline of the steps: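 Inhibition of rpS6 phosphorylation is measured by immunofluorescence imaging in empty-vector Tsc2-/-, p53-/- mouse embryonic fibroblasts after 24 hrs compound exposure at 37 degree Celsius. Results are reported as % positive cells per well.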

Assay [7] is described as follows: High Content Imaging Cell-Based qHTS for Inhibitors of the mTORC1 Signaling Pathway in MEF Cells (AID 2667).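 Further: Tsc2-/- p53-/- MEFs stably re-expressing wild-type Tsc2 exposed 24 h.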 An outline of the steps: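 Fixed-cell imaging of phospho-S6 (Ser235/236, Alexa-488) after 24 hrs of compound treatment at 37 degree Celsius. Signal was normalized to Hoechst, and thresholds from the highest and lowest wells split cells into % active versus % non-active.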

The nature of assay [8]: Cytometry Cell-Based qHTS for Inhibitors of the mTORC1 Signaling Pathway in MEF cells (AID 2668).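 Further: Tsc2-/- p53-/- mouse embryonic fibroblasts stably re-expressing wild-type Tsc2; percent cells positive for phospho-rpS6 Ser235/236 relative to propidium iodide stain.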 An outline of the steps: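 Pathway inhibition in WT Tsc2-rescued Tsc2-/-, p53-/- MEFs is measured as the Alexa-488 phospho-rpS6 to propidium iodide intensity ratio after 24 hrs of compound at 37 degree Celsius. PI-stained cell number gives viability.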
Assay [9] can be described thus: Validation screen for small molecules that induce DNA re-replication in MCF 10A normal breast cells (AID 463097). Further: nearly all actives have a fitted effect of over 60% in size. An outline of the steps:
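DNA re-replication was detected as a rise in nuclei with elevated Hoechst fluorescence after a 48 hr compound exposure of MCF 10A cells at 37 C.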

Assay [10] deals with Ubiquitin carboxyl-terminal hydrolase 2 (Homo sapiens) (UniProt O75604). Nature of the assay: qHTS Validation Assay for Inhibitors of Ubiquitin-specific Protease USP2a Using CHOP2 as the Reporter (AID 463106). An outline of the steps: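 Inhibition is expressed relative to NEM as the full-inhibition control, with concentration-response curves classed by fit quality, magnitude and activity. Enzyme (USP2 core, 10nM) meets 25nM Ub-CHOP2 after compound preincubation; readings are taken at 60min.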
Chain of Ubiquitin carboxyl-terminal hydrolase 2 (Homo sapiens) (O75604 whole entry, looked up): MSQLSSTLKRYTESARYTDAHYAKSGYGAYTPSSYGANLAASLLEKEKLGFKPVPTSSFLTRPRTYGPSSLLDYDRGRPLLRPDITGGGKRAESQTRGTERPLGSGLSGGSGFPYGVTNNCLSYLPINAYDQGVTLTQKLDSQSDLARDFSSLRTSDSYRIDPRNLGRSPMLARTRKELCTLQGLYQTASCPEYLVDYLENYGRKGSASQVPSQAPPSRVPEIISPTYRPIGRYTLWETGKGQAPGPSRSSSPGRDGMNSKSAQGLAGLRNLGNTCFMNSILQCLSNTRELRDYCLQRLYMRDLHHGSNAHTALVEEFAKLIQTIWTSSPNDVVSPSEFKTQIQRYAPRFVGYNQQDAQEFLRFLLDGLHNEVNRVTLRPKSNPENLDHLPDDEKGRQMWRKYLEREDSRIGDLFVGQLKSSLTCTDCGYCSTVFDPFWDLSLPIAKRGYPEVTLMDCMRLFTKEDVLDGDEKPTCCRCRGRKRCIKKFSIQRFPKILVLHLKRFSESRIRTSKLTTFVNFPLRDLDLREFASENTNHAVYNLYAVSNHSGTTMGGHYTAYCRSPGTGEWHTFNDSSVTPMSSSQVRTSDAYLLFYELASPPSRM

Assay [11] concerns the target DNA polymerase III PolC-type (Bacillus subtilis (strain 168)) (UniProt P13267). Nature of the assay: qHTS Validation Assay for the Inhibitors of DNA Replication in Gram-Positive Bacteria (AID 485295).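 Further: reconstituted holoenzyme with PolC plus beta clamp SSB and primase; PicoGreen fluorescence of double-stranded DNA made on primed circular M13 template.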 An outline of the steps: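 Primed replication of single-stranded M13Gori by a four-protein B. subtilis holoenzyme is measured at room temperature. Double-stranded product is quantified by PicoGreen fluorescence after an EDTA stop; inhibition is scaled between DMSO and EDTA controls.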

Assay [12] is described as follows: Quantitative high throughput screen for delayed death inhibitors of the malarial parasite plastid, 96 hour incubation (AID 488745).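 Further: luciferase-expressing P. falciparum in erythrocytes at 2% hematocrit and 0.1% parasitemia; nearly all actives have a fitted effect of over 70% in size.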 An outline of the steps: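 Readout is firefly luciferase luminescence from an integrated reporter in P. falciparum; lower signal marks inhibited growth. Cultures at 2% hematocrit and 0.1% parasitemia were treated with compound across two generations (96 h, 37 C, 5% CO2).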

Assay [13] in a line: Quantitative high throughput screen for delayed death inhibitors of the malarial parasite plastid, 48 hour incubation (AID 488752). Further: nearly all actives have a fitted effect of over 65% in size. An outline of the steps: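 First, compound was pinned into RPMI 1640 medium containing 0.5% Albumax. Next, reporter-parasite-infected erythrocytes were added to 2% hematocrit and 0.1% parasitemia. After 48 h at 37 C under 5% CO2, luciferase detection reagent was added and luminescence read.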

Assay [14] has as its target Thioredoxin reductase 1, cytoplasmic (Rattus norvegicus) (UniProt O89049). Nature of the assay: qHTS Assay for Substrates of Mammalian Selenoprotein Thioredoxin Reductase 1 (TrxR1) (AID 488772).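 Further: a drop in NADPH fluorescence below the no-compound background marks a TrxR1 substrate.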 An outline of the steps:
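In this dual-purpose format, potential substrates are identified from the first fluorescence read after selenite addition, not from the 8-minute delta. Rat enzyme is preincubated with NADPH and then with compound at ~22 deg C.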

Assay [15] shares this target. Nature of the assay: qHTS Assay for Inhibitors of Mammalian Selenoprotein Thioredoxin Reductase 1 (TrxR1) (AID 488773).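 Further: drop in NADPH fluorescence over an 8 min run after selenite addition; nearly all actives have a fitted effect of over 40% in size.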 Conditions: Potency: inhibition. An outline of the steps:
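Inhibition is scored from the loss of NADPH fluorescence between first and last reads of an 8-min kinetic run. Selenite (400 uM) was the substrate, added after 15 min compound preincubation at room temperature.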

Assay [16] concerns the target Flap endonuclease 1 (Homo sapiens) (UniProt P39748). Nature of the assay: qHTS Validation Assay for the Inhibitors of Human Flap endonuclease 1 (FEN1) (AID 488816). Further: potency means the concentration at half of the fitted maximal effect. An outline of the steps:
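Steps: add FEN1 (10 nM reagent) or buffer only; pin compounds; hold 15 min at room temperature; start with substrate, 50 nM final; read at 0 and 15 min; correct, normalize and fit a four-parameter Hill curve.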

Assay [17] has as its target ATP-dependent 6-phosphofructokinase (Trypanosoma brucei brucei) (UniProt O15648). Nature of the assay: qHTS Validation Assay to Find Inhibitors of T. brucei phosphofructokinase (AID 485368). Conditions: outcome: dose series up to 57.5 µM. An outline of the steps:
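ADP-Glo luminescence, two-step: residual ATP depleted, then ADP converted to ATP for luciferase. Enzyme 1.25 nM, F6P 0.5 mM, ATP 0.1 mM, pH 8.0 TEA buffer, 45 min RT. Curves fitted and classed by quality and efficacy.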

A short description of assay [18]: qHTS Validation Assay to Find Inhibitors of Chronic Active B-Cell Receptor Signaling (AID 485345; active means well fitted curve in the direction sought with a large enough effect in the main read-out, with a control signal flat, not every such curve was filed as active). An outline of the steps:
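TMD8 ABC-DLBCL cells with dox-inducible green luciferase–IκBα fusion and red native luciferase; compounds 46 uM–3 nM, 4 h at 37C with doxycycline in 0.5% FBS IMDM. Green/red ratio normalized to basal and 10 uM MG-132.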

Results filed as inconclusive are left out. The source made the active and inactive calls. Unless noted, the call rests on the fitted dose curve; in most records, active means well fitted curve in the direction sought with a large enough effect; inconclusive means small, poorly fitted or top-dose-only effect, or another doubt; inactive means no such curve, though single readings can be large; an effect the other way counts as inactive or inconclusive.

Chain of Ferritin light chain (Equus caballus) (P02791 2-175 limits assumed): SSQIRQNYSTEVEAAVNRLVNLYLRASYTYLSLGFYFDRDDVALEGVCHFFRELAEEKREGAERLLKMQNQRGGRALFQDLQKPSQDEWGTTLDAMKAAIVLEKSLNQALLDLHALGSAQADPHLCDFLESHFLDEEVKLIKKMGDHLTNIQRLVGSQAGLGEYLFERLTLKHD
Chain of Flap endonuclease 1 (Homo sapiens) (P39748 whole entry, looked up): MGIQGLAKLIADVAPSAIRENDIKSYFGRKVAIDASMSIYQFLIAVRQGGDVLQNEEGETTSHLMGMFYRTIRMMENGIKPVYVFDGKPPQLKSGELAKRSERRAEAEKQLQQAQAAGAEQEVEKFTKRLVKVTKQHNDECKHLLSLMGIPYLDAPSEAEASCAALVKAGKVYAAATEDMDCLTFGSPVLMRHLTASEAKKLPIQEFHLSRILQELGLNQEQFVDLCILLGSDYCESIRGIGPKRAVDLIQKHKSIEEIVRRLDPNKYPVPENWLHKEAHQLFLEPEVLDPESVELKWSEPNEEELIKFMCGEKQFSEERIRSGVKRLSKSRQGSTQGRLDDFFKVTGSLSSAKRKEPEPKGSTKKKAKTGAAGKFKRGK
Chain of Thioredoxin reductase 1, cytoplasmic (Rattus norvegicus) (O89049 whole entry, looked up): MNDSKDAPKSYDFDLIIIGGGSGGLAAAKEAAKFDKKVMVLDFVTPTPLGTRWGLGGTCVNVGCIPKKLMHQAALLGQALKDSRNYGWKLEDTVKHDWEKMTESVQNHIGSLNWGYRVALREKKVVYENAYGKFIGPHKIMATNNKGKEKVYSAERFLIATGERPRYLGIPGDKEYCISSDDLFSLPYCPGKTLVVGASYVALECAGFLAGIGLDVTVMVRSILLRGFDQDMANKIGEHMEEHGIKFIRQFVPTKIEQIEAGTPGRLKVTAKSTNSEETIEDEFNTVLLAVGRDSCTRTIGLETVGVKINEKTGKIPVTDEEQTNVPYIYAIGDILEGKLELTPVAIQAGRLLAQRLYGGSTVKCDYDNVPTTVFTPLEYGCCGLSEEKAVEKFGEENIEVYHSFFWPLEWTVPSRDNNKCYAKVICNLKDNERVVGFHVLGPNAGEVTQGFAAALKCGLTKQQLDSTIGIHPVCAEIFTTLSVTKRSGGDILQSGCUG
Chain of Beta-2 adrenergic receptor (Homo sapiens) (P07550 whole entry, looked up): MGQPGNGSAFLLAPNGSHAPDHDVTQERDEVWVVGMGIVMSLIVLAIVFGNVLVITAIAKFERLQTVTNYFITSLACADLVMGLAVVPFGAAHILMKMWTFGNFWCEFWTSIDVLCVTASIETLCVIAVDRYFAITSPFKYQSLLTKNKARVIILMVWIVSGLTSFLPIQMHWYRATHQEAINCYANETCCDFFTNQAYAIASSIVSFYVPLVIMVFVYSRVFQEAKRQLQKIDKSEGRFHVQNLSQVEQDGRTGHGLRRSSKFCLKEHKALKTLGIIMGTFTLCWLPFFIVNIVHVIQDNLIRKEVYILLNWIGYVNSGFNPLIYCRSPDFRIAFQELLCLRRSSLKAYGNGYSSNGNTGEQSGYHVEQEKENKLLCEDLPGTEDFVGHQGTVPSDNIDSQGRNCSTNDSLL
Chain of DNA polymerase III PolC-type (Bacillus subtilis (strain 168)) (P13267 whole entry, looked up): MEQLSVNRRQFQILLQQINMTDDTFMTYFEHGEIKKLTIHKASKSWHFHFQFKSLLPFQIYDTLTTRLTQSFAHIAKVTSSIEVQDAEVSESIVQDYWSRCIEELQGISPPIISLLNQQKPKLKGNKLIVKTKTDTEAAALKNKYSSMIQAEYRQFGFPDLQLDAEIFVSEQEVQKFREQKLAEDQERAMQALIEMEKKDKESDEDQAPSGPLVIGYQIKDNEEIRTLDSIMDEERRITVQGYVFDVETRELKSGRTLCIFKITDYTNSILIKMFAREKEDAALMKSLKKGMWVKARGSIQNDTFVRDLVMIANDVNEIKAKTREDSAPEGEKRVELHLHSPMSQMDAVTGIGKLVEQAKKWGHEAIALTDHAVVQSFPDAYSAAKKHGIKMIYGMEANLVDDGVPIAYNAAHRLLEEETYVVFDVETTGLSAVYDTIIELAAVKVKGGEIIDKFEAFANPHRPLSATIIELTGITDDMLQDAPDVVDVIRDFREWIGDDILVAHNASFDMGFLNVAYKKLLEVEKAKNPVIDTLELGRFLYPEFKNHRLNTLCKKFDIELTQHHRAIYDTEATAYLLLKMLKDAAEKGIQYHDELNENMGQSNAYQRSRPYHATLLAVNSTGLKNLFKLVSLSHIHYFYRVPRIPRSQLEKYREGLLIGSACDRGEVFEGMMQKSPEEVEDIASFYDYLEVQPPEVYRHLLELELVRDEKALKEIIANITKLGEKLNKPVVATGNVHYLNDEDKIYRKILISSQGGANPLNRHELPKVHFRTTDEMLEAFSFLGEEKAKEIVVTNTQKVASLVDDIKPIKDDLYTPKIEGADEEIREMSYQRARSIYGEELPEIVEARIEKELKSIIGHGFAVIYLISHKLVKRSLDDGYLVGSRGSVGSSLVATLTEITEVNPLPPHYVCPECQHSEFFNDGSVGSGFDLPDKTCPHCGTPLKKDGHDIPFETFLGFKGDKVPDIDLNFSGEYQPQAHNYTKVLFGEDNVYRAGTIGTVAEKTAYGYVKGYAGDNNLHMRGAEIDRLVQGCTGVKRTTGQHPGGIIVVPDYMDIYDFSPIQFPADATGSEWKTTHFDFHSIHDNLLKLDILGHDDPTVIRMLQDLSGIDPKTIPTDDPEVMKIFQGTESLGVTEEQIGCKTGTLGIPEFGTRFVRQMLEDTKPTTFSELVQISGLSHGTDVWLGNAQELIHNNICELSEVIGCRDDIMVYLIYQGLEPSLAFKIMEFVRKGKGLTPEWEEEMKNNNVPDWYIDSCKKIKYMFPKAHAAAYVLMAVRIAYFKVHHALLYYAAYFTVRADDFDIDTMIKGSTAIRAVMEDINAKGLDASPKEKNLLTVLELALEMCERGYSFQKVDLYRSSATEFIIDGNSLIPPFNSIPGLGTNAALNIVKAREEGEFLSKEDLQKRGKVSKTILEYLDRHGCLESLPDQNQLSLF
Chain of ATP-dependent DNA helicase Q1 (Homo sapiens) (P46063 whole entry, looked up): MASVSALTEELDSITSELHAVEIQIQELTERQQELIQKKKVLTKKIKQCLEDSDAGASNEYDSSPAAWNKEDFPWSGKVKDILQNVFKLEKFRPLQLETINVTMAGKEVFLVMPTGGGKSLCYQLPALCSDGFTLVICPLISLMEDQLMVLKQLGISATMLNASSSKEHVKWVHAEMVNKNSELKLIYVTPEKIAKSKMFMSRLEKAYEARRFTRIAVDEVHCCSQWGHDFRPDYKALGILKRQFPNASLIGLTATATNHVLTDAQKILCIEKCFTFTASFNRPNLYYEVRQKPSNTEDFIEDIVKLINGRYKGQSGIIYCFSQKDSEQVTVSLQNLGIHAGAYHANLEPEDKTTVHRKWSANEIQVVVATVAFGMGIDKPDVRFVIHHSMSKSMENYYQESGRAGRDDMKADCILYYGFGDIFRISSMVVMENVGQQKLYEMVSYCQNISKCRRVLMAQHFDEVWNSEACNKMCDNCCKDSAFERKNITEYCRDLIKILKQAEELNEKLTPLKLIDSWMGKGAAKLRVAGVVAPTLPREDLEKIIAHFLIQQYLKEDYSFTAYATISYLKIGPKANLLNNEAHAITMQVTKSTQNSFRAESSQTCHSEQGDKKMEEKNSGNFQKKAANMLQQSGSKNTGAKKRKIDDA

With `Cc1cc2c(C(C)C)c(O)c(O)c(C=O)c2c(O)c1-c1c(C)cc2c(C(C)C)c(O)c(O)c(C=O)c2c1O`, the outcome in [1] and in assay [2] was inactive.

Take `NNCCc1ccccc1`: the molecule was classed as inactive in assay [3], in assay [4], in [5], in assay [6], in assay [7] and in assay [8]. Also, the result in [10], in assay [1], in assay [2] and in assay [14] was inactive. Besides, the Potency result in [9], in assay [11], in [12], in assay [13], in [15] and in [16] was “inactive” throughout.

With `O=C1CCc2cc(OCCCCc3nnnn3C3CCCCC3)ccc2N1`, the molecule was called inactive in assay [3], in [4], in [5], in assay [6], in assay [7] and in assay [8]. For the same molecule, the molecule was called inactive in assay [10], in [1], in [2] and in assay [14]. Further, the Potency result in assay [9], in assay [11], in assay [12], in assay [13], in [15] and in assay [16] was “inactive” throughout.

Take `Nc1ncnc2nc(-c3ccc(N4CCOCC4)nc3)cc(-c3cccc(Br)c3)c12`: the molecule was called inactive in assay [5], in assay [6], in assay [7], in assay [8], in assay [10] and in assay [1]. For the same molecule, the molecule was called inactive in [2], in assay [17] and in assay [14]. Besides, the Potency result in assay [11] is “inactive”.

`NC[C@H](O)c1ccc(O)c(O)c1`: the outcome in assay [3], in [4], in [5], in assay [6], in assay [7] and in [8] was inactive. Also, the molecule was classed as inactive in assay [10], in assay [1], in assay [18], in [2] and in assay [14]. The Potency result in [9], in assay [11], in [12] and in [13] was “inactive” throughout. For the same molecule, the Potency in [16] is 2120 nM (active).

As to `CCOC(=O)C1=C[C@]2(CC)CCCN3CCc4c(n1c1ccccc41)[C@@H]32`, the molecule was classed as inactive in assay [3], in assay [4], in assay [5], in assay [6], in assay [7] and in assay [8]. Moreover, the result in assay [10], in assay [1], in [2], in assay [17] and in assay [14] was inactive. Besides, the Potency result in [9], in assay [11], in assay [15] and in assay [16] was “inactive” each time.

As to `CCOC(=O)N1CCC(=C2c3ccc(Cl)cc3CCc3cccnc32)CC1`, the result in assay [3], in assay [4], in assay [5], in assay [10], in [1] and in assay [2] was inactive. Further, the molecule was called inactive in assay [14]. Besides, the Potency entry in assay [11], in assay [15] and in [16] was “inactive” each time.

As to `CCC(C)N(C)C(=O)c1cc2ccccc2c(-c2ccccc2Cl)n1` (centres undefined), the molecule was classed as inactive in assay [4], in assay [5], in assay [6], in assay [7], in [8] and in assay [10]. For the same molecule, the result in [1], in assay [18], in assay [2] and in [14] was inactive. The Potency entry in assay [9], in [11], in assay [15] and in assay [16] was “inactive” in each case.
